Tests used:
Experiment in all cases: PBM binding z-score (relative to random genomic background probes); higher = stronger binding; sequences stand for … in GC…GCGATTGACAGCGTAGAATGAAGG
[1] = test system: FXR:RXRa (NR concentration 270 nM, RXRa partner concentration 90 nM)
In short: (§1)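 Probes were double-stranded and carried 34-nt variable regions with direct-repeat seeds, single-nucleotide variants, half-site ablations and random human genomic background sequences, printed on custom Agilent 4×180K protein-binding microarrays. Arrays were incubated 1 h with ligand-free nuclear receptor dimers in PBS pH 7.4, 2% milk, 0.02% Triton X-100, 1 mM DTT, 0.2 mg/mL BSA and 0.4 mg/ml salmon testes DNA. Antibodies against each partner (one per run) detected binding, and scanned fluorescence was regression-normalized. Binding z-scores use the random background probes as reference.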

[2] = test system: LXRa:RXRa (NR concentration 270 nM, RXRa partner concentration 90 nM)
In short: as §1

[3] = test system: LXRa homodimer (NR concentration 270 nM)
In short: as §1

[4] = test system: LXRb:RXRa (NR concentration 270 nM, RXRa partner concentration 90 nM)
In short: as §1

[5] = test system: LXRb homodimer (NR concentration 270 nM)
In short: as §1

[6] = test system: PPARa:RXRa (NR concentration 270 nM, RXRa partner concentration 90 nM)
In short: as §1

[7] = test system: PPARg:RXRa (NR concentration 180 nM, RXRa partner concentration 90 nM)
In short: as §1

[8] = test system: PPARg:RXRa 270nM:90nM, anti-RXR (NR concentration 270 nM, RXRa partner concentration 90 nM)
In short: as §1

[9] = test system: PPARg:RXRa 30nM:10nM, anti-RXR (NR concentration 30 nM, RXRa partner concentration 10 nM)
In short: as §1

[10] = test system: PPARg:RXRa 90nM:30nM, anti-RXR (NR concentration 90 nM, RXRa partner concentration 30 nM)
In short: as §1

[11] = test system: PPARg:RXRa DBDmut IVT, anti-RXR (DBD mutation: RXRa K156A/R161A, NR concentration 270 nM, RXRa partner concentration 90 nM)
In short: as §1

[12] = test system: PPARg:RXRa IVT, anti-PPARg (NR concentration 270 nM, RXRa partner concentration 90 nM)
In short: as §1

[13] = test system: PPARg DBDmut:RXRa IVT, anti-PPARg (DBD mutation: PPARg1 K132A/R137A, NR concentration 270 nM, RXRa partner concentration 90 nM)
In short: as §1

[14] = test system: PPARg DBDmut IVT, anti-PPARg (DBD mutation: PPARg1 K132A/R137A, NR concentration 270 nM)
In short: as §1

[15] = test system: PPARg homodimer (NR concentration 180 nM)
In short: as §1

[16] = test system: PXR:RXRa (NR concentration 270 nM, RXRa partner concentration 90 nM)
In short: as §1

[17] = test system: PXR homodimer (NR concentration 270 nM)
In short: as §1

[18] = test system: RARa:RXR (NR concentration 270 nM, RXRa partner concentration 90 nM)
In short: as §1

[19] = test system: RARa homodimer (NR concentration 270 nM)
In short: as §1

[20] = test system: RARb:RXRa (NR concentration 270 nM, RXRa partner concentration 90 nM)
In short: as §1

Row | Sequence | PBM binding z-score [1] | PBM binding z-score [2] | PBM binding z-score [3] | PBM binding z-score [4] | PBM binding z-score [5] | PBM binding z-score [6] | PBM binding z-score [7] | PBM binding z-score [8] | PBM binding z-score [9] | PBM binding z-score [10] | PBM binding z-score [11] | PBM binding z-score [12] | PBM binding z-score [13] | PBM binding z-score [14] | PBM binding z-score [15] | PBM binding z-score [16] | PBM binding z-score [17] | PBM binding z-score [18] | PBM binding z-score [19] | PBM binding z-score [20]
1 | CCAGACAGTTGAGAAGGTAACTCAGCCTCGATTA | 0.18 | 0.172 | 0.398 | 0.125 | 0.336 | 0.142 | 0.175 | -0.218 | 0.0704 | 0.0662 | 0.0699 | -0.312 | 0.611 | -0.051 | 1.22 | 0.00076 | 0.294 | 0.392 | 1.27 | 0.189
2 | AACTCTAGGTAAAAGTTCAGTGAATCCCGAGGAT | 1.13 | 1.42 | 1.21 | 0.973 | 0.00492 | 4.2 | 7.44 | 7.64 | 6.5 | 8.32 | 2.73 | 3.74 | 1.15 | 0.487 | 1.93 | 1.83 | 1.06 | 1.75 | 0.344 | 2.42
3 | TCGTATAGGTAAAAGGTGAAAGTCGGTGTGGTAA | 1.99 | 2.05 | 0.453 | 2.23 | 0.0721 | 4.51 | 6.49 | 7.01 | 6.31 | 7.11 | 3.45 | 3.77 | 0.0937 | 0.179 | 2.3 | 1.96 | 1.02 | 3.01 | 1.25 | 2.08
4 | CGAACTAGGTCATTGACAGGACAGTCAATAGTAA | 4.28 | 3.15 | 0.489 | 2.19 | 0.17 | 4.74 | 7.38 | 6.08 | 3.32 | 5.75 | 7.74 | 8.19 | 3.76 | 2.34 | 1.94 | 1.66 | 0.135 | 2.34 | 0.378 | 3.51
5 | AGAATGAGGTTCTTAAGATCAGGGAATTGCGGTC | -0.335 | -0.575 | -0.571 | -0.551 | -0.54 | -0.0387 | 0.197 | -0.0485 | -0.306 | 0.0331 | 0.324 | 0.283 | 0.378 | -0.225 | -0.0988 | -0.118 | -0.179 | -0.0748 | -0.832 | 0.0675
6 | ACTATTAGATGAGACGAGGGCAACCGATAGGTTG | 0.455 | 0.107 | 0.389 | 0.0232 | 0.456 | 0.35 | 1.04 | 0.132 | 0.496 | 0.603 | 0.41 | 0.591 | 1.15 | 1.11 | 1.13 | 0.465 | 0.757 | 0.634 | 1.38 | 0.915
